This note sets out measurements from PubChem BioAssay (NCI).

Assay in all cases: NCI-60 one-dose screen, 48 h (100 = growth as untreated, 0 = no growth, -100 = all killed)
Assay [1] concerns NCI-H23 lung. To be noted: 10 µM unless noted.
The test system of assay [2] is NCI-H226 lung. The settings on record: 10 µM unless noted.
Assay [3] relates to NCI-H322M lung. The settings on record: 10 µM unless noted.
The test system of assay [4] is HOP-62 NSCLC. To be noted: 10 µM unless noted.
In assay [5] the test system is NCI-H460 lung. The settings on record: 10 µM unless noted.
For assay [6], the system named is HOP-92 NSCLC. To be noted: 10 µM.
Assay [7] concerns NCI-H522 lung. The settings on record: 10 µM unless noted.
Assay [8] concerns A549/ATCC NSCLC. To be noted: 10 µM unless noted.
Assay [9] relates to 786-0 renal. The settings on record: 10 µM unless noted.
The test system of assay [10] is COLO 205 colon. To be noted: 10 µM unless noted.

This is part of a sample that, as a whole, favours compounds with a hit. Of some 83,000 tested, about 20% had one in any assay.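 Activity criterion: percent growth below 10, measured after cells in 96-well plates were exposed to a single compound concentration for 48 hours.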 A number with no mark means an inactive call. Calls of active or inactive are those of the source.

For `O=C1[C@@H]2Cc3c([nH]c4ccccc34)[C@H](c3c(Cl)cccc3Cl)N2C(=O)CN1C1CCN(CC2CCCCC2)CC1`, the growth in [1] is 91.3%; in assay [2], 85.9%; in [3] it was 83.5%; in assay [4], 104%; in assay [5], 12.7%; in [6], 64.8%. For the same molecule, the growth is 24.1% in assay [7], 64.4% in [8], 46.6% in assay [9] and 96.2% in [10].

On to `CN1CCN(c2ccc(/C=N/Nc3nc4ccccc4c(=O)n3-c3ccccc3)cc2)CC1`, for which the growth in [1] was 103%; in [2], 101%; in [3] it was 103%; in assay [4] it was 96.2%; in assay [5] it was 109%; in [6] it was 102%. Besides, the growth was 93% in [7], 103% in assay [8], 91.6% in assay [9] and 103% in assay [10].

As to `CC(=O)N1C(=S)NC(=O)C1CC(C)C` (stereo not given), the growth in [1] was 106%; in assay [2], 100%; in [3] it was 97.6%; in assay [4], 99.8%; in [5] it was 106%; in assay [6], 98.9%. Moreover, the growth in [7] was 94.9%; in assay [8], 101%; in assay [9], 97.6%; in [10], 110%.

On to `CC/C(=C/c1cc(OC)ccc1O)c1ccc2cc(OC)ccc2[o+]1`, for which the growth in assay [1] is 64.2%; in assay [2] it was 78%; in assay [3], 84.2%; in assay [4], 69.8%; in assay [5] it was 33.6%; in assay [6], 71%. Moreover, the growth was 24.2% in assay [7], 58.3% in assay [8], 65.9% in assay [9] and 56.1% in [10].

Take `COc1ccc2c(c1)c(CC(=O)[Se]CCC#N)c(C)n2C(=O)c1ccc(Cl)cc1`: the growth in assay [1] was 3.36% (active); in assay [2], -53.6% (active); in assay [3], -3.57% (active); in assay [4] it was -48.1% (active); in [5] it was 1.16% (active); in assay [6], -67.8% (active). For the same molecule, the growth is -8.61% (active) in assay [7], 2.64% (active) in [8], -45.3% (active) in assay [9] and 88.4% in [10].

Regarding `COc1c(N2CC3CCCNC3C2)c(F)cc2c(=O)c(C(=O)N/N=C/c3ccccc3)cn(C3CC3)c12` (stereo not given), the growth in assay [1] was 90.7%; in assay [2] it was 103%; in assay [3], 94%; in assay [4] it was 96.6%; in assay [5], 98.7%; in assay [6], 75.3%. The growth in [7] was 109%; in [8], 101%; in [9] it was 66.6%; in [10], 97.5%.

In the case of `COc1ccc2c(c1)c(CC(=O)[Se]CC#N)c(C)n2C(=O)c1ccc(Cl)cc1`, the growth was -11.3% (active) in assay [1]; 29.6% in assay [2]; -1.05% (active) in [3]; 14.1% in assay [4]; 14.5% in assay [5]; 26.3% in [6]. Besides, the growth in assay [7] was -51.3% (active); in assay [8], -9.27% (active); in [9], 47.3%; in [10], -24.8% (active).

On to `CCC(CC)N1C(=O)/C(=c2\sc3n(c2=O)NC2C(N=3)N(CC)C(=O)N2CC)c2ccccc21` (stereo not given), for which the growth is 44.1% in assay [1]; 79.1% in [2]; 80.6% in [3]; 73.2% in assay [4]; 27.5% in [5]; 120% in assay [6]. The growth in [7] was 62.7%; in assay [8], 57.6%; in assay [9], 72.7%; in assay [10], 37.8%.

As for `C#CCNC1CCC(c2csc(C#C)n2)=C1C` (stereo not given), the growth in assay [1] was -39.4% (active); in [2] it was 75.4%; in assay [3], 90.8%; in assay [4], 28.2%; in [5], 98.9%; in [6] it was -50.6% (active). The growth is 49.7% in assay [7], 96.2% in [8], 17.1% in assay [9] and 105% in assay [10].

With `COc1ccc(NC(=O)Nc2ccc3c(ccn3C(=O)c3cccc(F)c3)c2)cc1`, the growth in assay [1] is 72.5%; in [2], 69.2%; in [3] it was 95.1%; in assay [4] it was 91%; in [5] it was 31.7%; in [6], 71.6%. Further, the growth in [7] is 78.6%; in assay [8], 53.9%; in assay [9], 58.2%; in assay [10] it was 104%.

Take `CCCCCc1ccc(S(=O)(=O)Nc2cc(-c3csc(NC(=O)CN4CCN(C)CC4)n3)ccc2OC)cc1`: the growth in [1] was 49.8%; in assay [2], 74.6%; in assay [3], 5.27% (active); in assay [4], 60.3%; in assay [5], -61.5% (active); in assay [6] it was 22.1%. In addition, the growth in assay [7] was -51.9% (active); in [8], 15.1%; in [9], -75% (active); in assay [10], -57.6% (active).

As to `COc1ccc(S(=O)(=O)NCCCNc2nccc(-c3[nH]c(-c4ccccc4)nc3-c3ccc(Cl)c(O)c3)n2)cc1`, the growth in [1] was 83.4%; in assay [2], 103%; in [3], 96.5%; in assay [4] it was 91.7%; in assay [5], 85.6%; in assay [6] it was 114%. In addition, the growth in assay [7] was 69.1%; in assay [8], 102%; in assay [9] it was 125%; in assay [10], 86.3%.

`C=CCN(C)S(=O)(=O)/N=C1\NC(=O)NC1=C(Cl)Cl`: the growth in [1] is 37.5%; in assay [2] it was 89%; in assay [3], 95%; in assay [4], 76.5%; in assay [5], 45.6%; in assay [6] it was -23.4% (active). The growth was -57% (active) in assay [7], 103% in [8], 32.2% in assay [9] and -40.8% (active) in [10].

Turning to `O=C(CCC(=O)N1CCOCC1)OCCCCCCSc1ccc([N+](=O)[O-])c2nonc12`, the growth in assay [1] is -60.7% (active); in assay [2], -20.7% (active); in [3] it was 45.6%; in assay [4] it was 38.1%; in assay [5] it was -13.6% (active); in assay [6], -14.3% (active). Further, the growth in assay [7] is -61.2% (active); in [8], 29.8%; in assay [9], -20.7% (active); in assay [10], -56.7% (active).

Take `O=C(NCc1ncc[nH]1)c1ccc(-c2nc3ccc4[nH]ncc4c3c3c2CCCC3)cc1`: the growth in assay [1] is 14.4%; in assay [2], 36%; in [3], 21.4%; in [4] it was 17.8%; in assay [5] it was 8.85% (active); in assay [6] it was -7.23% (active). Moreover, the growth in assay [7] is -65% (active); in [8] it was 48.2%; in assay [9], 25.4%; in assay [10], -10.4% (active).

With `CCn1c(SCC(=O)Nc2cccc(C(=O)/C=C/c3ccc(Br)cc3)c2)nc2ccccc2c1=O`, the growth is 82.9% in [1]; 88.9% in assay [2]; 94.3% in [3]; 98.8% in [4]; 98.9% in [5]; 76.9% in assay [6]. Also, the growth is 84% in assay [7], 77.7% in [8], 99.8% in assay [9] and 112% in assay [10].

As for `C=C1CC[C@@H]2[C@]3(C)COC(c4ccccc4)O[C@@H]3CC[C@@]2(C)[C@@H]1C/C=C1/C(=O)OC[C@H]1O` (stereo not given in full), the growth in assay [1] is 96.8%; in [2] it was 96.1%; in [3], 97.1%; in assay [4] it was 110%; in assay [5], 99.8%; in assay [6], 105%. Further, the growth was 63.5% in assay [7], 92.6% in [8], 111% in assay [9] and 108% in assay [10].

As to `Cc1ccc2c(c1)Oc1nc(N)c(C#N)c(N)c1C2Sc1ccc(F)cc1` (stereo not given), the growth is -88.2% (active) in assay [1]; -50.6% (active) in assay [2]; -98.7% (active) in [3]; -86.3% (active) in assay [4]; -50.4% (active) in assay [5]; -93.6% (active) in assay [6]. Further, the growth in assay [7] is -58.1% (active); in assay [8] it was -82.2% (active); in assay [9] it was -97.3% (active); in assay [10] it was -49.7% (active).

`N#Cc1c(NC(=O)c2cccc(C(F)(F)F)c2F)sc2c1CCC(=O)C2`: the growth in assay [1] was 11%; in assay [2], -23.9% (active); in [3] it was 35.1%; in [4], 19.4%; in assay [5], 9.08% (active); in [6], -66.1% (active). The growth in [7] was 3.71% (active); in assay [8] it was 12.3%; in assay [9] it was 14.8%; in assay [10], -8.77% (active).

For `CCCCCc1ccc(S(=O)(=O)Nc2cccc(-c3csc(NC(=O)CCCCCN4CCN(CCO)CC4)n3)c2)cc1`, the growth in assay [1] was 81.1%; in assay [2], 92.7%; in [3] it was 87.5%; in assay [4] it was 85.1%; in [5] it was 23.9%; in [6], 62.7%. Besides, the growth in assay [7] was 77.2%; in [8], 74.5%; in assay [9] it was 68.3%; in assay [10] it was 72.8%.

`C#Cc1ccc(C(=O)NCc2ccc(/C=C/C(=O)c3nccn3C)cc2)cc1`: the growth in assay [1] was 10%; in assay [2], 31.9%; in assay [3] it was 12.5%; in [4], 27.5%; in assay [5] it was -45.4% (active); in assay [6], -0.611% (active). Moreover, the growth is 25.9% in assay [7], 13.4% in assay [8], 19.3% in [9] and 22.8% in [10].
